Screen size: about 5,500 compounds; about 2,000 (36%) were called active. Roughly 18% stayed inconclusive and do not appear here. Rule as the data show it: active = normalized growth mostly below about 0.91 (no sharp cut-off); inconclusive = no clear call, values can overlap the other calls; inactive = mostly above about 0.92. This is one part of the list.
Assay: chemical genetic growth profiling, strain panel (AID 1159580);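 also: tested at 20 µM; growth read once vehicle control cultures reached saturation at 30 °C; 1 = growth at the plate median or of vehicle wells; lower values mean less growth of the strain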
Settings: growth OD

Measured: normalized growth

CC(=O)Nc1ccccc1
inactive: S. cerevisiae deletion strains, locus YJR066W, strain TOR1, stronger effect = lower value 0.911 | S. cerevisiae deletion strains, locus YJR075W, strain HOC1, stronger effect = lower value 0.99 | S. cerevisiae deletion strains, locus YKL009W, strain mrt4, stronger effect = lower value 0.97 | S. cerevisiae deletion strains, locus YKL068W, stronger effect = lower value 0.99 | S. cerevisiae deletion strains, locus YKL085W, strain MDH1 (second series), stronger effect = lower value 0.977 | S. cerevisiae deletion strains, locus YKL085W, strain MDH1, stronger effect = lower value 0.977 | S. cerevisiae deletion strains, locus YKL160W, strain elf1, stronger effect = lower value 0.985 | S. cerevisiae deletion strains, locus YKL190W, strain CNB1, stronger effect = lower value 0.973 | S. cerevisiae deletion strains, locus YKR001C, strain vps1, stronger effect = lower value 0.98 | S. cerevisiae deletion strains, locus YKR026C, strain gcn3, stronger effect = lower value 0.927 | S. cerevisiae deletion strains, locus YKR091W, strain srl3, stronger effect = lower value 0.95 | S. cerevisiae deletion strains, locus YLL001W, strain dnm1, stronger effect = lower value 0.979 | S. cerevisiae deletion strains, locus YLL026W, stronger effect = lower value 0.972 | S. cerevisiae deletion strains, locus YLL041C, strain sdh2, stronger effect = lower value 0.985 | S. cerevisiae deletion strains, locus YLR027C, strain aat2, stronger effect = lower value 0.961 | S. cerevisiae deletion strains, locus YLR039C, strain RIC1, stronger effect = lower value 0.966 | S. cerevisiae deletion strains, locus YLR058C, strain SHM2, stronger effect = lower value 0.972 | S. cerevisiae deletion strains, locus YLR102C, strain apc9, stronger effect = lower value 0.983 | S. cerevisiae deletion strains, locus YLR113W, strain HOG1, stronger effect = lower value 0.959 | S. cerevisiae deletion strains, locus YLR221C, strain rsa3, stronger effect = lower value 0.967 | S. cerevisiae deletion strains, locus YLR258W, strain gsy2, stronger effect = lower value 0.98 | S. cerevisiae deletion strains, locus YLR262C, strain YPT6 (second series), stronger effect = lower value 0.976 | S. cerevisiae deletion strains, locus YLR262C, strain YPT6, stronger effect = lower value 0.941 | S. cerevisiae deletion strains, locus YLR268W, strain sec22, stronger effect = lower value 0.99 | S. cerevisiae deletion strains, locus YLR320W, strain mms22, stronger effect = lower value 0.964 | S. cerevisiae deletion strains, locus YLR330W, strain CHS5, stronger effect = lower value 0.996 | S. cerevisiae deletion strains, locus YLR342W, strain FKS1 (second series), stronger effect = lower value 1.07 | S. cerevisiae deletion strains, locus YLR342W, strain FKS1, stronger effect = lower value 0.954 | S. cerevisiae deletion strains, locus YLR357W, strain rsc2, stronger effect = lower value 0.967 | S. cerevisiae deletion strains, locus YLR370C, strain arc18, stronger effect = lower value 0.97 | S. cerevisiae deletion strains, locus YLR371W, strain rom2, stronger effect = lower value 0.999 | S. cerevisiae deletion strains, locus YLR384C, strain iki3, stronger effect = lower value 0.986 | S. cerevisiae deletion strains, locus YLR418C, strain cdc73, stronger effect = lower value 1 | S. cerevisiae deletion strains, locus YML016C, strain PPZ1, stronger effect = lower value 0.993 | S. cerevisiae deletion strains, locus YML032C, strain rad52, stronger effect = lower value 0.992 | S. cerevisiae deletion strains, locus YML120C, strain ndi1, stronger effect = lower value 0.967 | S. cerevisiae deletion strains, locus YML124C, strain tub3, stronger effect = lower value 0.982 | S. cerevisiae deletion strains, locus YMR058W, strain fet3, stronger effect = lower value 0.976 | S. cerevisiae deletion strains, locus YMR078C, strain ctf18, stronger effect = lower value 0.982 | S. cerevisiae deletion strains, locus YMR125W, strain sto1, stronger effect = lower value 0.944 | S. cerevisiae deletion strains, locus YMR129W, stronger effect = lower value 0.984 | S. cerevisiae deletion strains, locus YMR205C, strain PFK2, stronger effect = lower value 0.969 | S. cerevisiae deletion strains, locus YMR223W, strain ubp8, stronger effect = lower value 0.985 | S. cerevisiae deletion strains, locus YMR231W, strain pep5, stronger effect = lower value 0.986 | S. cerevisiae deletion strains, locus YMR263W, strain SAP30, stronger effect = lower value 0.981 | S. cerevisiae deletion strains, locus YMR307W, strain GAS1, stronger effect = lower value 1.07 | S. cerevisiae deletion strains, locus YNL067W, strain RPL9B, stronger effect = lower value 0.964 | S. cerevisiae deletion strains, locus YNL071W, strain lat1, stronger effect = lower value 0.976 | S. cerevisiae deletion strains, locus YNL183C, strain NPR1, stronger effect = lower value 0.915 | S. cerevisiae deletion strains, locus YNL209W, strain ssb2, stronger effect = lower value 0.975 | S. cerevisiae deletion strains, locus YNL233W, strain BNI4, stronger effect = lower value 0.978 | S. cerevisiae deletion strains, locus YNL248C, strain rpa49, stronger effect = lower value 0.969 | S. cerevisiae deletion strains, locus YNL250W, strain rad50, stronger effect = lower value 0.97 | S. cerevisiae deletion strains, locus YNL271C, strain bni1, stronger effect = lower value 0.995 | S. cerevisiae deletion strains, locus YNL298W, strain CLA4, stronger effect = lower value 0.986 | S. cerevisiae deletion strains, locus YNL307C, strain MCK1, stronger effect = lower value 0.987 | S. cerevisiae deletion strains, locus YNL322C, strain KRE1 (second series), stronger effect = lower value 0.942 | S. cerevisiae deletion strains, locus YNR049C, strain mso1, stronger effect = lower value 0.952 | S. cerevisiae deletion strains, locus YNR052C, strain pop2, stronger effect = lower value 0.996 | S. cerevisiae deletion strains, locus YOL006C, strain TOP1, stronger effect = lower value 0.928 | S. cerevisiae deletion strains, locus YOL012C, strain htz1 0.771 | S. cerevisiae deletion strains, locus YOL147C, strain pex11, stronger effect = lower value 0.982 | S. cerevisiae deletion strains, locus YOR001W, strain rrp6, stronger effect = lower value 0.979 | S. cerevisiae deletion strains, locus YOR061W, strain CKA2, stronger effect = lower value 0.959 | S. cerevisiae deletion strains, locus YOR069W, strain VPS5, stronger effect = lower value 0.994 | S. cerevisiae deletion strains, locus YOR070C, strain gyp1, stronger effect = lower value 0.972 | S. cerevisiae deletion strains, locus YOR080W, strain dia2, stronger effect = lower value 0.961 | S. cerevisiae deletion strains, locus YOR083W, strain WHI5, stronger effect = lower value 0.965 | S. cerevisiae deletion strains, locus YOR106W, strain vam3, stronger effect = lower value 0.956 | S. cerevisiae deletion strains, locus YOR136W, strain idh2, stronger effect = lower value 0.988 | S. cerevisiae deletion strains, locus YOR144C, strain elg1, stronger effect = lower value 0.987 | S. cerevisiae deletion strains, locus YOR184W, strain ser1, stronger effect = lower value 0.981 | S. cerevisiae deletion strains, locus YOR231W, strain MKK1, stronger effect = lower value 0.968 | S. cerevisiae deletion strains, locus YOR265W, strain rbl2, stronger effect = lower value 0.973 | S. cerevisiae deletion strains, locus YOR270C, strain vph1, stronger effect = lower value 0.927 | S. cerevisiae deletion strains, locus YOR290C, strain snf2, stronger effect = lower value 0.971 | S. cerevisiae deletion strains, locus YOR316C, strain cot1, stronger effect = lower value 0.978 | S. cerevisiae deletion strains, locus YPL051W, strain arl3, stronger effect = lower value 0.982 | S. cerevisiae deletion strains, locus YPL055C, strain LGE1, stronger effect = lower value 0.906 | S. cerevisiae deletion strains, locus YPL078C, strain atp4, stronger effect = lower value 0.971 | S. cerevisiae deletion strains, locus YPL106C, strain sse1, stronger effect = lower value 0.961 | S. cerevisiae deletion strains, locus YPL240C, strain hsp82, stronger effect = lower value 0.994 | S. cerevisiae deletion strains, locus YPL256C, strain CLN2, stronger effect = lower value 0.953 | S. cerevisiae deletion strains, locus YPR119W, strain clb2, stronger effect = lower value 0.986 | S. cerevisiae deletion strains, locus YPR141C, strain kar3, stronger effect = lower value 0.989 | S. cerevisiae deletion strains, locus YPR163C, strain tif3, stronger effect = lower value 0.996 | S. cerevisiae deletion strains, locus YPR167C, strain met16, stronger effect = lower value 0.994 | S. cerevisiae deletion strains, strain wtn01, stronger effect = lower value 1 | S. cerevisiae strains, strain wild type, stronger effect = lower value 0.982
